According to the supplement of paper PMC3545927:
The list shows a part of the results. How many sequences the whole screen found active is unknown.

Target: furin, P09958
Assay: furin cleavage Z-score vs untreated control; higher = more cleavage, active = 3.5 or more, inactive = 1 or less, 8 variable residues between constant flanks
Protocol: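 Multiplexed peptide-cDNA fusion cleavage assay. 8-mer variable peptides flanked by constant Cys-Ala (N-term) and Ala-Gly-Asn-Ala-Ser-Ala-Ser-Ala (C-term) and conjugated to a cDNA oligonucleotide were bead-immobilised via the N-terminus. They were treated with purified furin at a 1:10 enzyme:substrate ratio in 50 mM HEPES pH 7.5, 1 mM CaCl2, 100 mM NaCl for 7.5, 15 or 30 min. Released cDNA was counted by next-generation sequencing, and log counts versus no-furin controls were lowess-adjusted and converted to robust Z-scores.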

Chain of furin, P09958 (P09958 whole entry): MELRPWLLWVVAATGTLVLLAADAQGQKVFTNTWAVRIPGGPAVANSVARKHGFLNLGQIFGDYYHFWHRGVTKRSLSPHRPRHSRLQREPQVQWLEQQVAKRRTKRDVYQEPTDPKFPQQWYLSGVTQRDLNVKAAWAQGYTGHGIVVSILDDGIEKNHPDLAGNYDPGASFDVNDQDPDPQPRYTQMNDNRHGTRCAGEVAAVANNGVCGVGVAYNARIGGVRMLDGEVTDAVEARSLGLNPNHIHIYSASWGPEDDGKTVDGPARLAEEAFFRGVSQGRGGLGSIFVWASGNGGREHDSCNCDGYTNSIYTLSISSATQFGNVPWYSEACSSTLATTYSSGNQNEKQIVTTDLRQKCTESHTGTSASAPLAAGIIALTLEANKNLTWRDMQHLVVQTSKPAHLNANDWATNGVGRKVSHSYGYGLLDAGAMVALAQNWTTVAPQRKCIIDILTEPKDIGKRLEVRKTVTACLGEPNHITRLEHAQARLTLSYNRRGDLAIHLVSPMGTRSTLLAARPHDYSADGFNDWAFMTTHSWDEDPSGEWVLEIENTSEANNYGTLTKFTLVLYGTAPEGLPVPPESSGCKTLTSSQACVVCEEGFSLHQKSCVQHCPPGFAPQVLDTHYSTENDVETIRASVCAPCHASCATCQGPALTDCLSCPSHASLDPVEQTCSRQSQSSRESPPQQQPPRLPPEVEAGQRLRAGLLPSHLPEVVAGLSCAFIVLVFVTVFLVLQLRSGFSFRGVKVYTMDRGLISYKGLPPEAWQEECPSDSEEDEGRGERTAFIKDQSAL

Sequence	furin cleavage Z-score (7.5 min)	furin cleavage Z-score (15 min)	furin cleavage Z-score (30 min)
CADSLNTGWLAGNASASA [HC376]	-0.896 (inactive)	0.0514 (inactive)	-1.36 (inactive)
CAAGLFYHHKAGNASASA [HC380]	-0.0785 (inactive)	-0.406 (inactive)	0.464 (inactive)
CATTPCSESWAGNASASA [HC1892]	-1.68 (inactive)	-0.885 (inactive)	0.194 (inactive)
CAKKKCDELAAGNASASA [HC859]	0.206 (inactive)	-0.587 (inactive)	-1.61 (inactive)
CADAELIEANAGNASASA [HC1272]	1.56	1.04	0.698 (inactive)
CADVSRARRVAGNASASA [FS-1519]	0.954 (inactive)	1.02	1.74
CAGLGRRRRVAGNASASA [FS-1127]	6.73 (active)	8.39 (active)	7.41 (active)
CAPVRRWRRVAGNASASA [FS-1247]	9.64 (active)	9.32 (active)	6.63 (active)
CAPVRRRGDSAGNASASA [HC731]	-0.373 (inactive)	0.103 (inactive)	-0.876 (inactive)
CAGLDRLRRVAGNASASA [FS-1126]	0.977 (inactive)	1.09	1.81
CAYLRRRRRVAGNASASA [FS-391]	9.87 (active)	10.2 (active)	8.18 (active)
CAYINRKKKVAGNASASA [FS-633]	-0.8 (inactive)	-0.697 (inactive)	-0.973 (inactive)
CATTPCSHSWAGNASASA [HC1895]	-0.676 (inactive)	1.01	-1.05 (inactive)
CASIYPGHITAGNASASA [HC314]	-1.99 (inactive)	-1.12 (inactive)	0.0447 (inactive)
CALTSMLTDPAGNASASA [HC1246]	-0.19 (inactive)	-0.57 (inactive)	-0.448 (inactive)
CAHTPCSGSWAGNASASA [HC1835]	-0.934 (inactive)	-0.656 (inactive)	-1.49 (inactive)
CAAQAPPPSWAGNASASA [HC959]	-0.328 (inactive)	0.141 (inactive)	-1.2 (inactive)
CAANHVVKRDAGNASASA [FS-642]	8.87 (active)	11.8 (active)	8.5 (active)
CAINKRVKRDAGNASASA [FS-253]	7.21 (active)	5.79 (active)	4.98 (active)
CAGQSWVKRDAGNASASA [FS-331]	1.45	0.512 (inactive)	1.11
CATHINSVWKAGNASASA [HC1429]	-0.832 (inactive)	-2.14 (inactive)	-0.179 (inactive)
CAEVPTSTWVAGNASASA [HC2199]	0.334 (inactive)	-2.59 (inactive)	-0.0938 (inactive)

Sequence	furin cleavage Z-score (7.5 min)	furin cleavage Z-score (15 min)	furin cleavage Z-score (30 min)
CATQPCSGSWAGNASASA [HC1862]	0.195 (inactive)	-1.61 (inactive)	0.946 (inactive)
CAEVPCHLPSAGNASASA [HC2365]	0.888 (inactive)	0.887 (inactive)	2.28
CAPESRKRREAGNASASA [FS-368]	13.9 (active)	14.4 (active)	11.3 (active)
CAGCVPCVREAGNASASA [HC273]	0.467 (inactive)	0.158 (inactive)	1.81
CAPVLRGQAGAGNASASA [FS-3180]	-0.625 (inactive)	0.202 (inactive)	-0.205 (inactive)
CAPQSRGRREAGNASASA [FS-476]	13.1 (active)	13.2 (active)	8.24 (active)
CAPVVFSQMEAGNASASA [HC647]	1.38	1.32	0.561 (inactive)
CAGSMRANRIAGNASASA [FS-1128]	-0.706 (inactive)	0.0659 (inactive)	0.059 (inactive)
CAGSGPDQRPAGNASASA [HC399]	-0.948 (inactive)	0.971 (inactive)	-0.827 (inactive)
CAGSKRSRREAGNASASA [FS-1207]	11.5 (active)	11.8 (active)	7.54 (active)
CAGQKRSRSRAGNASASA [FS-2862]	0.426 (inactive)	-2.34 (inactive)	0.754 (inactive)
CAGSNRKVREAGNASASA [FS-435]	10.8 (active)	11.2 (active)	7.92 (active)
CAYPKRSAGEAGNASASA [FS-2117]	-0.54 (inactive)	-0.564 (inactive)	0.202 (inactive)
CAGFLRKRREAGNASASA [FS-426]	11.1 (active)	11.2 (active)	8.58 (active)
CAKWLRFIRGAGNASASA [FS-1022]	2.09	0.354 (inactive)	3.09
CATKNRQRRGAGNASASA [FS-1094]	6.87 (active)	7.34 (active)	5.71 (active)
CADGNRQVRGAGNASASA [FS-981]	0.00638 (inactive)	-1.04 (inactive)	0.17 (inactive)
CALNNRQIRGAGNASASA [FS-1136]	3.62 (active)	5.07 (active)	5.04 (active)
CAPPRRQRRGAGNASASA [FS-1050]	0.924 (inactive)	0.828 (inactive)	1.23
CANCLRQRRGAGNASASA [FS-465]	-0.759 (inactive)	-0.337 (inactive)	-0.511 (inactive)
CAWQRRQRRGAGNASASA [FS-896]	6 (active)	6.49 (active)	5.96 (active)
